Here are results for 73 compounds from PMC4552634, “A New Set of Chemical Starting Points with Plasmodium falciparum Transmission-Blocking Potential for Antimalarial Drug Discovery” (PLoS ONE, 2015).

Read-outs that look alike come from different tables or passages of the source. The campaign covered roughly 13,000 compounds. About 3,200 (25%) showed an effect of 50% or more. The list shows a part of the results.

In general, % Inhibition refers to the change of the read-out against control, counted positive when it falls.

The assay relates to P. falciparum stage V gametocytes. More on the design: BacTiter-Glo ATP luminescence viability of purified stage V gametocytes in 384-well plates, per cent inhibition versus DMSO. Particulars: 48 h, 5 µM, inhibitor.

In the case of `Nc1nccc2ccc(-c3ccc(NC(=O)Nc4cc(C(F)(F)F)ccc4F)cc3)cc12` [TCMDC-133422], the “% Inhibition” value was determined as 80.96%.
As for `COc1cc(C(=O)N2CCOC(CCN3CCC(Cc4ccc(F)cc4)CC3)(c3ccc(Cl)c(Cl)c3)C2)cc(OC)c1OC` (stereo not drawn) [TCMDC-135568], the “% Inhibition” value was found to be -27.28%.
Same read-out and setting: with `Cc1cc(N)ncc1-c1ccc(NC(=O)Nc2cc(C(F)(F)F)ccc2F)cc1` [TCMDC-133438] the figure was 25.29%; with `CCCCNC(=O)[C@@H]1CCCN1C(=O)c1ccc(O)c(-c2ccc(Cl)c(Cl)c2)c1` [TCMDC-140837], 7.64%.
The same measure, in the same setting: with `O=C(N[C@@H](Cc1ccccc1)[C@H](O)CNCCC(F)(F)F)c1cccc(OCC2CC2)c1` [TCMDC-136610] the figure was 48.68%; with `Cc1ccccc1CNc1noc(-c2c(F)cccc2Cl)n1` [TCMDC-133373], 21.36%; with `Cc1cc(N/N=C/c2cccc([N+](=O)[O-])c2)c2ccccc2n1` [TCMDC-123977], 89.22%.
As to `O=C(NCC1CCC(CNCCc2ccccc2)CC1)Nc1ccc(Cl)c(Cl)c1` (stereo not shown) [TCMDC-140704], the “% Inhibition” value is given as -8.295%.
As for `CC(C)CCNc1nc(NCCCc2ccccc2)c2cc(O)ccc2n1` [TCMDC-138381], the “% Inhibition” value is recorded as 95.75%.
Consider `Cc1cc(N[C@@H](Cc2ccccc2)C(=O)NCc2cccs2)nc(NCCc2cccnc2)n1` [TCMDC-134819], for which the “% Inhibition” value is listed as 56.43%.
Consider `CCOC(=O)c1ccc2nc(-c3ccc(C(=O)NCc4ccc(C(C)(C)C)cc4)cc3)[nH]c2c1` [TCMDC-140576], for which the “% Inhibition” value was -8.95%.
With `CN(CCN(C)CC(O)c1ccc(Cl)c(Cl)c1)CC(O)c1ccc(Cl)c(Cl)c1` (stereo not shown) [TCMDC-141988], the “% Inhibition” value is -33.12%.
Still for that read-out and setting: with `Brc1cc(Br)c2c(c1)C(NCCCNC1CCNc3c(Br)cc(Br)cc31)CCN2` (stereo not shown) [TCMDC-140067] the figure was -3.983%; with `O=C(Nc1ccc(Cl)c(Cl)c1)Nc1ccc(F)c([N+](=O)[O-])c1` [TCMDC-125042], -17.87%; with `CCC(C)CC(=O)Nc1ccc(OC)c(S(=O)(=O)N[C@@H]2CCN(C#N)C2)c1` (stereo partly shown) [TCMDC-134061], 14.31%.
On the same count and under the same terms, with `CCN1CCN(c2cc(C)c3cc(NC(=O)c4cccc(C(F)(F)F)c4)ccc3n2)CC1` [TCMDC-125572] the figure was -33.11%; with `CCCNCc1ccc(-c2ccc(CN(CCOC)C(=O)CCc3ccc(OC)cc3)cc2)nc1` [TCMDC-141539], 54.14%; with `CCc1ccc(NC(=O)c2cccc(CN3CCCN(Cc4ccc(OC)cc4)CC3)c2)cc1` [TCMDC-135990], -23.52%.
Same read-out and setting: with `O=C(c1ccccc1N=Nc1c(-c2ccccc2)[nH]n(-c2ccccc2)c1=O)N1CCOCC1` [TCMDC-125746] the figure was -15.29%.
`Cc1nc(N)nc(N)c1-c1ccc(Br)c(Br)c1` [TCMDC-137372]: the “% Inhibition” value came to 14.5%.
On the same count and under the same terms, with `COc1ccc(CCNCc2ccc3nc(N)cc(C)c3c2)cc1` [TCMDC-138093] the figure was 96.45%.
Still for that read-out and setting: the result for `CS(=O)(=O)c1cccc(-c2cnc3[nH]cc(-c4ccc(CCC(=O)O)cc4)c3c2)c1` [TCMDC-136223] reads 14.42%.
Same read-out and setting: with `CC1CN(c2cnn(Cc3ccc(NC(=O)Nc4cccc(C(F)(F)F)c4)cc3)c(=O)c2Cl)CC(C)N1` (stereo not drawn) [TCMDC-141938] the figure was -19.52%; with `Cc1ccc(C)c(S(=O)(=O)NCC2CCN(Cc3ccc(O)cc3)CC2)c1` [TCMDC-141802], 45.59%; with `O=C(/C=C/c1ccc(Cl)cc1)NCCCCCN1CCC(C(=O)Nc2ccc(Cl)cc2)CC1` [TCMDC-136115], 64.6%.
`COc1ccc(-c2ccc(NC(=O)c3cccc(Cl)c3)cc2)cc1CN1CCCC1` [TCMDC-132525]: the “% Inhibition” value is given as 40.62%.
Still for that read-out and setting: the result for `COc1ccc(-c2csc(NC(=O)CCC(=O)O)n2)cc1OC` [TCMDC-124274] reads -7.165%.
Same read-out and setting: the result for `COCCNCc1cccc(C#Cc2cc3ncnc(Nc4ccc(OCc5cccc(F)c5)c(Cl)c4)c3s2)n1` [TCMDC-138842] reads 7.186%; that for `Cn1cnc2c(SCc3ccccc3OCc3ccccc3)ncnc21` [TCMDC-136495], -28.48%; that for `CN1CCC(NCc2cccc(-c3cccc(S(=O)(=O)NCc4ccccc4)c3)c2)CC1` [TCMDC-132377], 104%.
On the same count and under the same terms, the result for `N#Cc1ccc(-c2ccc(C(=O)NC3CCN(CCN4CCC(c5cn(CCOC6CCCCO6)c6ccccc56)CC4)CC3)cc2)cc1` (stereo not shown) [TCMDC-138855] reads 104.1%; that for `Cc1cccc2c(N=NC(=S)N(C)C)c(O)[nH]c12` [TCMDC-137626], -58.93%; that for `O=C(Nc1ccc([N+](=O)[O-])cc1Cl)c1cc2ccccc2cc1O` [TCMDC-123517], 12.28%.
Consider `O=C(Nc1ccc2c(c1)CCC2)c1nc(N2CCN(c3ccncc3)CC2)ccc1Cl` [TCMDC-135105], for which the “% Inhibition” value came out at 30.18%.
As for `COc1ccc(NC(=O)Nc2ccc(Nc3nc(C)cc(N4CCCC4)n3)cc2)cc1` [TCMDC-124958], the “% Inhibition” value is recorded as 27.34%.
Regarding `COC(=O)c1cc(OC)c(OC)cc1NC(=O)NC12CC3CC(CC(C3)C1)C2` [TCMDC-124384], the “% Inhibition” value is -44.27%.
Same read-out and setting: the result for `Cc1cccc2nc(-c3cccc(-c4cccc(CNCc5ccc(S(C)(=O)=O)cc5)c4)c3)[nH]c12.O=C(O)C(F)(F)F` [TCMDC-132896] reads -8.61%; that for `Cc1cc(F)ccc1-c1nc(NCCCNCCc2ccccc2)nc2c1ccc(=O)n2-c1c(F)cccc1F` [TCMDC-141804], 83.84%.
The same measure, in the same setting: the result for `Cc1ccc(NC(=O)c2ccc3ncccc3c2)cc1OC1CCN(C(C)C)C1` (stereo not drawn) [TCMDC-133739] reads 24.97%; that for `CCOC(=O)NC1=NC(C)(C)N(OCc2ccc(Cl)c(Cl)c2)C(NC(=O)OCC)=N1` [TCMDC-131729], 1.326%; that for `O=C(Nc1n[nH]c2nc(-c3ccco3)c(Br)cc12)c1ccc(CN2CCCC2)cc1` [TCMDC-141483], 10.19%.
As to `CC(C)(Oc1ccc(Cl)cc1)C(=O)NCCC1CCN(CCCCCNC(=O)/C=C/c2ccc(Cl)c(Cl)c2)CC1` [TCMDC-140004], the “% Inhibition” value stood at 87.45%.
The same measure, in the same setting: with `CN1CCN(c2ccnc3ccc(NC(=O)Nc4ccc(Cl)c(Cl)c4)cc23)CC1` [TCMDC-139321] the figure was 12.28%.
Regarding `COc1ccc2ncc(F)c(CCN3CC(O)C(CNCc4nc5c(cc4Cl)OCC(=O)N5)C3)c2n1` (stereo not shown) [TCMDC-136031], the “% Inhibition” value (% Inhibition) is 24.96%.
As for `CC(=O)Oc1c(Br)c(C)nc(C)c1-c1ccc(Oc2ccc(OC(F)(F)F)cc2)cc1` [TCMDC-137383], the “% Inhibition” value amounted to 72.41%.
For `COc1cc(CNC[C@@H](O)[C@H](Cc2ccccc2)NC(=O)c2cc(OC(C)C)cc(N3CCCS3(=O)=O)c2)cc(OC)c1` [TCMDC-134559], the “% Inhibition” value was 3.73%.
Still for that read-out and setting: the result for `O=C(CC1CCCCC1)NCC(NCCCNc1cc(=O)c2ccccc2[nH]1)c1cc(Br)cc(Br)c1` (stereo not shown) [TCMDC-140315] reads -37.31%; that for `CCOc1cc2ncnc(Nc3ccc(OCc4c(F)cccc4F)c(OC)c3)c2cc1OCC` [TCMDC-131911], 15.37%; that for `CCN(CC)CCNC(=O)c1ccc(NC(=O)c2ccc(-c3cc(NC(=O)CC4CCCC4)ccc3C)cc2)cc1` [TCMDC-133707], 110.3%.
Same read-out and setting: with `COc1ccc(N2C(N)=NC(N)=NC2(C)C)cc1` [TCMDC-124269] the figure was -3.695%; with `Cc1cc(N)c2cc(NC(=O)c3cccc4ccccc34)ccc2n1` [TCMDC-139378], 63.27%; with `O=C(Nc1cccc(-c2nn3ccccc3c2-c2ccnc(Nc3ccccc3)n2)c1)c1cc(F)ccc1F` [TCMDC-135823], -54.26%.
Turning to `c1ccc(CCNCc2cccc(-c3ccc(CNc4ccc5ncccc5c4)cc3)c2)cc1` [TCMDC-140724], the “% Inhibition” value is recorded as 87.5%.
For the compound `O=C(C=Cc1ccc(C(=O)Nc2ccc(C3=NCCN3)cc2)cc1)Nc1ccc(C2=NCCN2)cc1` [TCMDC-137212], the “% Inhibition” value was 61.27%.
Still for that read-out and setting: the result for `Cc1noc(C)c1-c1ccc2c(Nc3ccc(C(F)(F)F)cc3)c(C(N)=O)cnc2c1.Cl` [TCMDC-136019] reads 23.08%; that for `CCCCN(Cc1cccc(C(F)(F)F)c1Cl)c1ccc(C(O)(C(F)(F)F)C(F)(F)F)cc1` [TCMDC-135213], -4.716%.
The same measure, in the same setting: with `COc1ccccc1CNc1ccnc(N2CC(Oc3ccc(F)cc3)C2)n1` [TCMDC-135118] the figure was 57.67%; with `CC(=O)Nc1ccc(CN2CCCN(c3cc(NC(=O)c4cccc(C)c4)ccn3)CC2)cc1` [TCMDC-134980], 8.133%.
As for `O=C(Nc1cccc(F)c1)N1CCC(CN2CCOC(c3ccccc3)(c3ccccc3)C2)CC1` [TCMDC-136345], the “% Inhibition” value is 66.91%.
The same measure, in the same setting: with `Cc1ccccc1C1CCN(C2CCC(NC(=O)/C=C/c3ccc(C#N)cc3)CC2)CC1` (stereo not shown) [TCMDC-133527] the figure was -65.01%; with `CS(=O)(=O)NCCCNCc1cccc(-c2ccc(-c3nc4cc(C(F)(F)F)ccc4[nH]3)s2)c1.O=C(O)C(F)(F)F` [TCMDC-133083], -25.93%.
With `O=S(=O)(Nc1cccc(CCN2CCC(N3CCCCC3)CC2)c1)c1ccc(-c2ccccc2)cc1` [TCMDC-134071], the “% Inhibition” value is 47.75%.
Same read-out and setting: the result for `COc1ccc2nccc([C@@H](O)CN3CCC(NC(=O)C(c4ccsc4)N4CCN(c5ccccc5)CC4)CC3)c2c1` (stereo partly drawn) [TCMDC-140985] reads -15.82%; that for `CC(=O)N(C)c1cccc(C(=O)Nc2ccc(-c3cccc(-c4nc5c(C)cccc5[nH]4)c3)cc2)c1` [TCMDC-137072], -29.92%; that for `COc1ccc(F)cc1-c1ccc(C(=O)N2CCCN(c3ccc(C(F)(F)F)cn3)CC2)cc1` [TCMDC-133384], -50.34%.
The same measure, in the same setting: the result for `Fc1ccc(-c2csc3ncnc(Cl)c23)cc1` [TCMDC-125317] reads 5.052%; that for `Nc1nc2c(ncn2COC2COP(=O)(O)OC2)c(=O)[nH]1` (stereo not drawn) [TCMDC-138021], 10.06%.
Still for that read-out and setting: with `N#Cc1ccc(N2C[C@@H](OCc3ccccc3)C[C@H]2C(=O)NCCC(c2ccccc2)c2ccccc2)c2ccccc12` [TCMDC-135421] the figure was 62.52%; with `C[C@H](NC(=O)c1c(CN2CCC(N3CCCCC3=O)CC2)c(-c2cccs2)nc2ccccc12)C1CCCCC1` [TCMDC-141620], -63.06%.
Turning to `O=[N+]([O-])c1cccc(C(Nc2ccccn2)c2ccc3cccnc3c2O)c1` (stereo not shown) [TCMDC-125725], the “% Inhibition” value stood at 107%.
Still for that read-out and setting: the result for `Clc1cccc(Cl)c1CCNCC1CCN(CC2CCCCC2)CC1` [TCMDC-141346] reads -12.07%.
Same read-out and setting: the result for `O=C(Nc1cccc(CN2CCCN(Cc3ccsc3)CC2)c1)c1ccc(-c2ccccc2)cc1` [TCMDC-141840] reads 82.52%; that for `Cc1ccc(CN2CCCN(Cc3cccc(NC(=O)c4cc5ccccc5s4)c3)CC2)cc1C` [TCMDC-141879], 80.31%.
